# Sampled rows, rich in hits. Any-hit rate of the full collection: about 7.5%.
# FLuc counter – firefly luciferase modulation, counter-screen for miR-21 project | P08659 | purified FLuc, Km substrates, luminescence inhibition | Potency, µM (doses to about 57.5 µM), inactives show top-dose activity change, negative = inhibition, usual class: inhibitors | 360,000 compounds, 6.9% hits | AID 588342;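 further: plate controls were vehicle for no effect and reference inhibitor for full effect; nearly all actives have a fitted effect of over 55% in size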
# Target sequence (P08659 whole entry, looked up): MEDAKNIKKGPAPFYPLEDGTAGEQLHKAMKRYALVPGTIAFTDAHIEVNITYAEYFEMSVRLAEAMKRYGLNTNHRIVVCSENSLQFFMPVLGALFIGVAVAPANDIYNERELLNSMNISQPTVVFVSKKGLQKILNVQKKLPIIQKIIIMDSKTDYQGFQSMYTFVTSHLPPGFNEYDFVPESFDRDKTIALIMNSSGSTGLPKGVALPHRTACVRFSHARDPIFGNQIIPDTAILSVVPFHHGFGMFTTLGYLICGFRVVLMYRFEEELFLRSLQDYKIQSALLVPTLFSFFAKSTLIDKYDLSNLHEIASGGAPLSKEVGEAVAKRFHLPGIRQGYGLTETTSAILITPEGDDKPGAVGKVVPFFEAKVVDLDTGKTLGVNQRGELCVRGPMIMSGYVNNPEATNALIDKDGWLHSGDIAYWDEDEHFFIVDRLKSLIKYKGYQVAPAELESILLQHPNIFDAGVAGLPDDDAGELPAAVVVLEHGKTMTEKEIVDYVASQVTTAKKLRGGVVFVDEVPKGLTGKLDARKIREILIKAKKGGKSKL
#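 Biochemical qHTS of compounds, final roughly 60 µM downward over six points, against 10 nM purified firefly luciferase using Km concentrations of substrates (10 uM D-luciferin, 10 uM ATP) in Tris acetate pH 7.5 buffer; luminescence output.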
# Rab9 prom act – activators of Rab9 promoter | Huh7 Rab9 promoter-luciferase reporter, luminescence, 24 h | Potency, µM (top dose mostly 9.22 µM), for the others: at the highest dose activation, negative = inhibition, actives largely listed as activators | 320,000 compounds, 2.8% hits | AID 485297; further: % of control where 0% means no effect; nearly all actives have a fitted effect of over 60% in size
#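 Luciferase signal after 10 min detection reagent at ambient indicates Rab9 promoter upregulation; stably transfected Huh7 cells were treated 24 h with compound in DMSO at 37 °C, 5% CO2.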
# NPC1 prom act – NPC1 promoter activation; Huh7 NPC1 promoter luciferase reporter, 24 h; Potency, µM (series often up to 9.22 µM), without a hit: at the top dose activation, hits mostly activators; 320,000 compounds, 2.4% hits; further: % of control where 0% means no effect; nearly all actives have a fitted effect of over 60% in size
#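 Quantitative HTS used a cell-based reporter: Huh7 cells stably bearing the NPC1 promoter upstream of luciferase were treated with compounds for 24 h, and promoter activation was read as luminescence.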
# ELG1 genotoxic – induces genotoxicity in HEK293T cells with luciferase-tagged ELG1; HEK293T ELG1-luciferase reporter, luminescence, 16 h; Potency, µM (series often up to 46 µM), without a hit: at the top dose activity change, positive = activation, most hits filed as activators; 330,000 compounds, 1.3% hits; AID 504466; further: % of control where 0% means no effect; nearly all actives have a fitted effect of over 60% in size
#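 Genotoxic stress is detected as increased luminescence from luciferase-tagged ELG1 in HEK293T cells, measured with ONE-Glo after a 16 hr treatment at 37 °C.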
# SMN2 splice up – enhancers of SMN2 splice variant expression | HEK293 SMN2-luciferase splicing reporter, luminescence, 30-36 h | Potency, µM (series often up to 46.1 µM), without a hit: at the top dose activity change, positive = activation, usual class: activators | 210,000 compounds, 2.8% hits; further: % of control where 0% means no effect; nearly all actives have a fitted effect of over 55% in size
#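 qHTS luciferase splicing reporter: luminescence rises when SMN2 exon 7 is included in transfected HEK293 cells. Compound exposure lasted 30-36 h at 37C, with 4.5 mM final sodium butyrate as control, followed by a ONE-Glo read.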
# An asterisk follows results filed as active; ? = inconclusive; . = no result shown; [ ] = another dose, or the depositor's remark. The call rests on the fitted dose curve; in most records, active means well fitted curve in the direction sought with a large enough effect; inconclusive means small, poorly fitted or top-dose-only effect, or another doubt; inactive means no such curve, though single readings can be large; an effect the other way counts as inactive or inconclusive. Potency means the concentration at half of the fitted maximal effect.
SMILES,FLuc counter,Rab9 prom act,NPC1 prom act,ELG1 genotoxic,SMN2 splice up
CCOc1ccc(-c2cc(CCCC(=O)NCCc3ccccc3)no2)cc1,?,-1.6%,10.0%,?,-29.7%
COc1ccc(-c2ccc(SCC(=O)N3CCCC3)nn2)cc1OC,?,-2.5%,4.4%,-1.5%,7.9%
C[C@]12CCC(=O)C=C1CC[C@@H]1[C@@H]2[C@@H](O)C[C@@]2(C)[C@H]1CC[C@]2(O)C(=O)CO,6.0%,-4.6%[46.1 µM],5.9%[46.1 µM],7.9%,-35.3%
O=C(NCC1CCCN(C(=O)c2cscn2)C1)c1ccccc1Cl (centres undefined),?,-0.6%,-0.3%,7.8%,.
CC1CC(C)(C)CC2(C1)NC(=O)N(CC(=O)Nc1c(F)cccc1F)C2=O (centres undefined),5.5%,-1.2%,0.0%,0.1%,.
CC(C)NC(=O)c1ccc2c3n(nc2c1)-c1ccc(Cl)cc1CO3,1.9µM*,1.41µM*,1.26µM*,?,.
CC1CCCCN1c1ccc(N)cc1C(N)=O (centres undefined),-6.1%,-1.4%,-7.3%,-3.3%,.
NC(=O)[C@H]1CC2(CC(c3cccc(NC(=O)COc4ccc(Cl)cc4)c3)=NO2)CN1C(=O)c1ccccc1C(=O)c1ccccc1 (some centres undefined),?,-3.9%,-3.2%,-11.2%,.
CCOC(=O)c1c(C)oc2c1c(C=NCC1CCCO1)c(O)c1ccccc12 (centres undefined),9.53µM*,-3.1%,-0.5%,-10.7%,24.9%
CNC(=O)c1ccc(-c2ccc(OC)cc2)s1,6.75µM*,12.0%,1.26µM*,?,17.8µM*
Cc1cc(=O)oc2cc(OCCc3ccccc3)ccc12,12µM*,?,14.4%,?,.
O=C1C(C=Nc2ccccc2)=C(O)c2ccccc21,0.536µM*,1.58µM*,3.16µM*,?,15.8µM*
COc1ccc(NC(=O)Nc2cc(NC(=O)Nc3ccc(OC)cc3)c(C)nc2C)cc1,0.1%,-4.6%,-1.7%,1.7%,20.2%
O=C(O)CSc1ccc(NC(=O)Nc2ccccc2F)cc1,12µM*,2.1%,-1.6%,2.3%,.
COC(=O)CSc1nc2c(c(=O)n(C)c(=O)n2C)n1CCCc1ccccc1,-0.2%,4.8%,1.6%,-1.6%,-5.9%
O=C(COc1ccc2c(c1)CCC2)Nc1ccccn1,0.169µM*,3.16µM*,3.98µM*,?,.
COc1cccc(/C=N/NC(=O)CCCc2ccc(OC)c(C)c2)c1,19µM*,-2.2%,-1.4%,-0.9%,-15.9%
CN1CCc2c(sc3c2C(=O)NC(c2cccc(OC(=O)c4cccs4)c2)N3)C1 (centres undefined),16.9µM*,3.2%,0.9%,18.9%,?
CC(/C=C/c1ccco1)=N\NC(=O)c1cc(Cl)ccc1O,?,?,7.8%,-1.7%,-23.4%
CCOc1ccc(OCc2ccc(C(=O)N3CCCCC3)o2)cc1,?,?,23.8%,2.3%,.
COc1cccc(NC(=O)c2cnc(SCC(=O)N3CCCc4ccccc43)n(C)c2=O)c1,-13.6%,.,.,.,.
O=C(NCCc1ccccn1)c1ccc(OC2CCN(CCc3ccccc3)CC2)cc1,19µM*,2.82µM*,3.16µM*,?,.
CCCNc1c(NC(=O)c2cccs2)c(=O)oc2ccccc12,-3.2%,-2.9%,-0.9%,0.2%,.
O=C(NCc1ccccc1)c1cc(-c2cccs2)on1,?,?,?,14.7%,6.3%
O=C1C(C=NCCN2CCOCC2)=C(O)c2ccccc21,6.01µM*,11.4%,-5.2%,?,?
SMILES,FLuc counter,Rab9 prom act,NPC1 prom act,ELG1 genotoxic,SMN2 splice up
O=C(NCCc1ccccc1)c1ccc(CSc2nc3cccnc3n2Cc2ccccc2)cc1,-12.5%,.,.,.,.
NC(=O)c1sc2nc3c(c(-c4ccco4)c2c1N)CCCC3,-10.2%,-2.6%,-1.2%,-14.7%,.
CN1CCN(c2ccc(-c3cccc(NC(=O)COc4ccccc4)c3)nn2)CC1,1.51µM*,1.58µM*,1.58µM*,2.59µM*,.
CC(=O)c1c(C)[nH]c2ccccc2c1=O,2.1%,1.1%,-2.8%,0.0%,4.3%
c1cncc(-c2nc(NCC3CCCO3)c3ccccc3n2)c1 (centres undefined),-0.5%,-6.9%,0.0%,-16.1%,.
O=c1c2sccc2nc(SCc2cc(=O)n3cc(Cl)ccc3n2)n1Cc1ccccn1,-3.2%,3.55µM*,?,?,6.4%
CCOC(=O)C1CCN(C(=O)CN2C(=O)c3ccccc3Sc3ncccc32)CC1,-0.9%,1.7%,-5.8%,0.6%,.
CCc1nnc(NC(=O)[C@@H](NC(=O)c2ccc(OC)cc2)C(C)C)s1,1.8%,6.0%,-2.1%,5.8%,54.1%
CCC(ONc1ccccc1C(F)(F)F)(C(=O)NN(C)C)c1ccccc1 (centres undefined),-19.5%,-13.3%,-8.5%,1.2%,.
O=C(c1cc(-c2ccc(F)cc2)on1)N1CCCC1,2.69µM*,0.631µM*,0.794µM*,?,.
O=C(Nc1cccc(-c2nn[nH]n2)c1)c1csc2c1CCCC2,10.7µM*,6.7%,12.0%,3.3%,.
Cc1ccc(C(=O)Cn2cnc3ccccc3c2=O)cc1,21.3µM*,2.51µM*,?,?,11.2µM*
COc1ccc(C(=O)Nc2cc(C(=O)NCCc3ccccc3)ccc2Cl)cc1,?,26.0%,9.9%,15.9%,10µM*
CC(c1ccccc1)N1CC(C(=O)Nc2nccs2)CC1=O (centres undefined),1.5%,-0.1%,0.8%,-3.9%,.
O=C(c1ccc(CS(=O)c2ccccc2Cl)o1)N1CCN(c2ccccn2)CC1 (centres undefined),2.8%,-35.3%,-41.2%,-17.1%,.
O=C(O)CCCC(=O)N1CCN(c2nc(-c3ccccc3)c3ccccc3n2)CC1,5.8%,-7.3%,-2.9%,2.2%,-13.3%
NS(=O)(=O)c1ccc(NC(=O)CCC(=O)c2cccs2)cc1,-4.6%,7.0%,4.8%,-0.5%,.
COc1cc(/C=N/NC(=O)c2cccc3ccccc23)cc(OC)c1O,?,-1.6%,-5.8%,5.9%,.
Oc1c(C2=NCCNC(C(F)(F)F)=C2)ccc2ccccc12,4.78µM*,2.24µM*,2.82µM*,9.2µM*,11.2µM*
c1csc(-c2nnc(N3CCCCCC3)c3ccccc23)c1,3.01µM*,10.3%,4.1%,0.5%,.
CC1CCc2nc3sc4c(c3c(N)c2C1)CCCC4 (centres undefined),3.79µM*,25.3%,?,2.7%,?
O=C(Nc1cccc(Cl)c1)OCc1cnc(Cl)s1,-15.1%,-2.4%,-2.7%,14.8%,-11.5%
CCOC(=O)c1cc(C(=O)Nc2ccc(C)c(F)c2)nn1C,7.57µM*,2.82µM*,3.98µM*,?,42.5%
Cc1cc(C(=O)Cn2cc(C(F)(F)F)ccc2=O)c(C)n1CC1CCCO1 (centres undefined),0.9%,-0.7%,0.8%,3.8%,.
N#Cc1ccc(OCC(=O)Nc2cc(S(=O)(=O)N3CCCCC3)ccc2N2CCCCC2)cc1,-0.6%,-5.6%,-6.7%,1.6%,-10.2%
CC1(C)Cc2c(sc3nc(-c4cccs4)n(N)c(=O)c23)CO1,6.01µM*,2.82µM*,?,-14.9%,-8.5%
